# Screens: PubChem BioAssay, The Scripps Research Institute Molecular Screening Center
# Shown are actives, neighbours in structure and some others; about 3.4% of the full set was active somewhere.
# PLCb3 inh: human PLC-beta3 inhibitors, primary screen, biochemical, fluorescence. 1-phosphatidylinositol 4,5-bisphosphate phosphodiesterase beta-3 (Homo sapiens), Q01970. Purified PLC-beta3, fluorogenic substrate. inhibition, % at 12.2 µM. 0.18% of 370,000 active. AID 720704, 2013; in the data active means inhibition above about 11%;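 further: 0% = median of compound wells on plate and 100% = full blocker control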
# sPLA2-III inh: human group III sPLA2 inhibitors, primary screen, biochemical, QFRET, BODIPY PC-A2 liposome substrate; Group 3 secretory phospholipase A2 (Homo sapiens), Q9NZ20; QFRET BODIPY PC-A2 liposome hydrolysis, fluorescence; inhibition, % at 12.2 µM; 0.56% of 370,000 active; AID 743126, 2013;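 active means inhibition above mean plus 3 SD of compounds lying within the high and low control bounds, cut at about 19% in these data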;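 further: 0% = median of test compound wells and 100% = no enzyme DMSO wells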
# ADAM10 inh: human ADAM10 inhibitors, primary screen, biochemical, QFRET, HTS; Disintegrin and metalloproteinase domain-containing protein 10 (Homo sapiens), O14672; AID 720582, 2013; 0.62% of 370,000 active; recombinant ADAM10, EDANS/DABCYL FRET peptide cleavage, 3 h; inhibition, % at 7 µM;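 active means inhibition above a per-campaign cutoff equal to the mean of compounds falling between control-based bounds plus 3 SD, cut at about 20% in these data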;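 further: 0% = DMSO wells while the 100% control is not disclosed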
# ADAM17 inh: ADAM17 inhibitors, primary screen, biochemical, QFRET; Disintegrin and metalloproteinase domain-containing protein 17 (Homo sapiens), P78536; 0.83% of 370,000 active; recombinant ADAM17, EDANS/DABCYL FRET peptide cleavage; inhibition, % at 6.95 µM; AID 720648, 2013;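 active means inhibition above the mean of compounds lying between control limits plus 3 SD, set per campaign, cut at about 8.5% in these data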;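 further: 0% = DMSO-only wells as the low control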
# PLCg1 inh: PLC-gamma1 enzyme inhibitors, primary screen, biochemical, fluorescence, purified enzyme; 0.84% of 370,000 active; fluorogenic substrate; inhibition, % at 12.2 µM; in the data active means inhibition above about 9.5%
# KLK7 zymogen act: proKLK7 zymogen activators, primary screen, biochemical, fluorescence intensity | Kallikrein-7 (Homo sapiens), P49862 | purified proKLK7, EDANS-DABCYL substrate fluorescence; 100% is mature enzyme control, 0% vehicle | activation, % at 7 µM | 0.9% of 370,000 active;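 active means activation above the mean of all tested compounds plus 3 SD, computed per campaign excluding outliers beyond control limits, cut at about 13% in these data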
# KLK7 act conf: proKLK7 zymogen activators, confirmation, biochemical, fluorescence intensity, triplicate; shares compounds with KLK7 zymogen act; activation, % at 7 µM; purified proKLK7, EDANS-DABCYL substrate fluorescence; scaled: vehicle 0, mature enzyme 100; 68% of 3,200 active;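 active means activation, as change over the incubation, above the mean of all tested compounds plus 3 SD, cut at about 13% in these data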
# EDANS-DABCYL int: EDANS-DABCYL substrate optical interference, artefact control for kallikrein-7 zymogen activator project, biochemical, fluorescence intensity, high throughput | shares compounds with KLK7 zymogen act | AID 686952, 2013 | 80% of 3,200 active | no enzyme, 4 h; solvent 0%, active enzyme control 100% | activation, % at 7 µM;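 active means activation above the all-compound mean plus 3 SD, ignoring values outside control-based bounds, cut at about 4.8% in these data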;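 further: value is the 4 h activation minus the activation read at time zero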
# Starred values were filed as active, the others as inactive; i = inactive; . = no result given; ! = not confirmed by another sample.
SMILES,PLCb3 inh,sPLA2-III inh,ADAM10 inh,ADAM17 inh,PLCg1 inh,KLK7 zymogen act,KLK7 act conf,EDANS-DABCYL int
CC(C)Sc1nc(N2CCOCC2)c2c(c1C#N)CC(C)(C)N(C)C2,-121.4,-1.9,-140.5,-50.5,-104.6,35.2*,0.4,1.5
COc1cccc(C(C[N+](=O)[O-])c2c(C)[nH]n(-c3ccccc3)c2=O)c1 (stereo not drawn),-4.3,-6.5,-2.0,0.1,2.9,-0.1,.,.
Clc1ccc(OCCOc2ccc(Br)nc2Br)c(Cl)c1,-0.7,-1.5,2.8,0.4,-0.4,.,.,.
CCOCCCn1c(=NC(=O)c2cccnc2)c(C(=O)OCC)cc2c(=O)n3ccccc3nc21,i,2.5,i,i,i,29.3*,2.9,4.5*!
COC(=O)c1ccc2c(c1)C(C)(C)C(/C=C/c1ccc(O)cc1)=[N+]2C,i,-5.0,-56.2,-41.6,-393.6,25.2*,0.0,2.5
COc1ccc2[nH]c3c(Cl)ncnc3c2c1,-26.5,7.1,-10.2,-4.4,-24.1,0.5,.,.
CN(c1ccc(C(=O)Nc2ccc3c(c2)OCO3)cc1)S(C)(=O)=O,-7.1,7.8,-7.3,-0.7,-3.0,0.2,.,.
COc1ccc(-c2cc(=O)oc3c(C)c(O)c(CN(C)C)cc23)cc1,i,1.5,-248.6,-55.0,i,13.8*,-4.7,-7.2
CN(C)c1ccc(NS(=O)(=O)c2cccc(Cl)c2)cc1,-1.4,6.7,2.9,-3.1,0.2,0.2,.,.
Cc1nn(C)cc1S(=O)(=O)N1CCN(c2cccc(Cl)c2)CC1,-4.0,-5.0,2.6,-3.2,3.2,0.5,.,.
COc1cc(OC)cc(C(=O)N/N=C/c2ccc(OC)c(COc3ccc4ccccc4c3)c2)c1,-21.0,-6.6,-6.8,1.5,-9.8,-7.0,.,.
COc1ccc(NC(=O)/C=C/c2ccc(OC)c(OC)c2)cn1,-4.7,3.0,-1.8,-4.7,-1.8,-0.2,.,.
CC1=Nc2ccc(C)c3nc(C)cc(c23)N1c1ccc(C)cc1,i,7.5,i,-167.8,i,70.0*,2.4,0.2
CN(C(=O)C1CCCO1)c1nnc(-c2ccncc2)s1 (stereo not drawn),-42.9,4.8,i,-172.7,-35.0,130.4*,166.7*,166.5*
COCCNc1cc(C)c(C#N)c2nc3ccccc3n12,i,10.9,i,i,i,37.3*,34.4*,46.0*
CCN(CC)S(=O)(=O)c1ccc2c3c(cccc13)C(=O)N2,i,-1.1,i,-129.7,i,23.0*,14.6*,20.6*
C=CCC[C@H](Cc1ccc(F)cc1)C(=O)OC[C@@H](C)NC(=O)[C@@H](CC=C)CC(=O)N[C@H](CO)Cc1ccccc1,2.1,-43.2,8.7,2.7,3.1,-0.1,.,.
Cc1csc(NC(C)c2nc3cc(Cl)c(N4CCCCC4)cc3n2CCOCCO)n1 (stereo not drawn),-34.1,-19.0,-1.4,6.0,-28.3,0.7,.,.
OC(COc1cccc2ccccc12)CN1CCN(c2ccccc2Cl)CC1 (stereo not drawn),-3.8,-13.2,16.6,8.4,5.8,0.4,.,.
CCN(CC)C(=O)[C@H]1C[C@H](CC(=O)NCCCN(C)C)C(=O)N2CCc3c([nH]c4cc(-c5ccco5)ccc34)[C@]12C,-191.3,-7.1,-305.5,-69.4,-131.2,90.3*,72.7*,83.8*
O=C1c2ccccc2NC(c2ccccc2F)N1NS(=O)(=O)c1ccccc1 (stereo not drawn),-246.5,3.6,-312.9,-117.2,-168.7,19.0*,6.2,6.8*
O=C(C1CC=CCC1)N1CCC(CO)(Cc2ccc(Cl)cc2)CC1 (stereo not drawn),-4.1,-5.5,5.0,1.7,2.8,1.0,.,.
